Values joined by “and” are separate entries in the source; they are usually repeats but may differ in a detail not shown here. Equal entries are not always repeated.
How the values were obtained:
Type in all cases: functional
[1] = biological target: Solute carrier family 2, facilitated glucose transporter member 1 (Homo sapiens) (UniProt P11166); assay: ST_JUDE_LEISH: Cytotoxicity at 2uM final concentration against transgenic Leishmania Mexicana promastigotes LmGLUT1 that are glucose transport deficient and complemented with the human glucose transporter GLUT1. Activity is measured by DNA content using SYBR green in vitro
Chain of Solute carrier family 2, facilitated glucose transporter member 1 (Homo sapiens) (P11166 whole entry): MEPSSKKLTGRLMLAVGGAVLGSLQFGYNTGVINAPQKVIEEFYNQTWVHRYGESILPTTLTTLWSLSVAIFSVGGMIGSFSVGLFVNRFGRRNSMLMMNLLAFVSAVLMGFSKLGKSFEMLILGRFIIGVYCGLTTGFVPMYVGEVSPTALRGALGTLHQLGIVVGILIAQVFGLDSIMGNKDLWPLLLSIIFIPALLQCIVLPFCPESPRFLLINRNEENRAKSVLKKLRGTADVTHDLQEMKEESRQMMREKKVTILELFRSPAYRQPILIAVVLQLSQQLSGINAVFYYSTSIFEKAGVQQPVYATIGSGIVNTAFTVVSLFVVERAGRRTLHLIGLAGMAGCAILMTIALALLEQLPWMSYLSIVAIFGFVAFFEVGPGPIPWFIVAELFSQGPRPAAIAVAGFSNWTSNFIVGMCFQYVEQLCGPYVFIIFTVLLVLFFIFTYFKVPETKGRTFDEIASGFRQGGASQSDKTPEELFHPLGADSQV

[2] = biological target: Hexose transporter 1 (Plasmodium falciparum) (UniProt O97467); assay: ST_JUDE_LEISH: Cytotoxicity at 2uM final concentration against transgenic Leishmania Mexicana promastigotes LmPfHT that are glucose transport deficient and complemented with the Plasmodium falciparum hexose transporter. Activity is measured by DNA content using SYBR green in vitro
[3] = biological target: Glucose transporter (Leishmania mexicana) (UniProt O61059); assay: ST_JUDE_LEISH: Cytotoxicity at 2uM final concentration against transgenic Leishmania Mexicana promastigotes LmGT2 that are glucose transport deficient and complemented with the L. Mexicana glucose transporter 2. Activity is measured by DNA content using SYBR green in vitro

SMILES	inhibition [1]	inhibition [2]	inhibition [3]
CCCC(=O)c1cnc2c(OCCCc3c[nH]cn3)cccc2c1Nc1c(C)cccc1C	2.21%	1.13%	-1.19%
O=C(Nc1ccncc1)Nc1ccc2c(c1)CCN(C1CCC1)CC2	3.98%	3.34%	11%
CCOc1cc(C(=O)NCCN(CC)c2cccc(C)c2)ccc1-c1nc2cc(Cl)ccc2[nH]1	3.14%	1.88%	1.84%
O=C(O)CNCC(O)c1ccccc1 (stereo not given)	0.32%	-0.04%	0.29%
COc1cc(CNC[C@@H](O)[C@H](Cc2ccccc2)NC(=O)c2cc(C3CCCC3)cc(N3CCCCS3(=O)=O)c2)cc(OC)c1	5.15%	5.6%	6.05%
O=C(/C=C/c1cc([N+](=O)[O-])ccc1Cl)N1CCC(CCN2CCC(c3c[nH]c4ccccc34)CC2)CC1	2.1%	3.61%	0.76%
O=C(NCCCN1CCCCC1)c1cccc(Nc2nccc(Nc3ccc(Oc4ccccc4)cc3)n2)c1	-2.69%	-2.52%	-2.53%
O=C(NCCCN1CCC(N2CCCCC2)CC1)c1ccc(N2CCOc3ccccc32)s1	1.25%	0.98%	3.19%
CS(=O)(=O)c1cc2c(Nc3ccc(N4CCOCC4)cc3)c(C(N)=O)cnc2cc1Br	4.41%	1.07%	3.69%
CN1CCCC(CN2CCN(Cc3ccc(-c4ccc(-c5nc6cc(F)ccc6[nH]5)s4)cc3)CC2)C1 (stereo not given)	5.94%	5.97%	4.47%
Cc1sc(N2CCCCC2)nc1C(=O)Nc1ccc(F)cc1C(F)(F)F	3.13%	-1.54%	0.73%
COc1cccc(-c2cnc(N)c(-c3nc4ccc(C(F)(F)F)cc4[nH]3)c2)c1	4.93%	5.1%	1.42%
COc1ccc(-c2cccc(NC(=O)c3cccc(Cl)c3)c2)cc1CN1CCN(C)CC1	11.2%	12%	7.77%
CN1CCN(c2ccc(-c3cc(-c4cc(F)c(F)c(F)c4)cnc3N)cc2)CC1	4.36%	1.8%	0.2%
CCNc1cc(C)nc(Nc2ccc(NC(=O)Cc3ccc(OC)cc3)cc2)n1	10.8%	10.1%	4.74%
CCC1CN2CCc3c([nH]c4ccccc34)C2CC1CC1NCCc2cc(OC)c(OC)cc21 (stereo not given)	1.68%	4.6%	0.99%
CN(Cc1cnc2nc(N)nc(N)c2n1)c1ccc(C(=O)N[C@@H](CCC(=O)O)C(=O)O)cc1	3.29% and 4.83% and 0.58%	2.33% and 2.91% and 0.06%	-0.37% and 1.34% and 3.42%
COc1ccc(C(C(=O)NC2CCN(C[C@H](O)c3ccnc4ccc(OC)cc34)CC2)N2CCN(c3ccc(Cl)c(Cl)c3)CC2)cc1 (stereo not given in full)	-0.26%	-2.17%	-4.15%
Cc1cc(N(C)C2CCN(CC3CCCCC3)C2)nc(Nc2ccc(Cl)cc2)n1 (stereo not given)	7.35%	5.97%	4.28%
COc1ccc2nccc([C@@H](O)CN3CCC(NCc4nc5ccccc5s4)CC3)c2c1	4.29%	6.41%	-0.69%
COC(=O)c1ccc(NC(=O)Nc2ccc(Cn3ncc(N4CCCNCC4)c(Cl)c3=O)cc2)cc1	-0.9%	0.77%	-0.5%
O=C(NOCc1ccccc1)c1cc(Cl)ccc1O	2.44%	3.78%	2.15%
O=c1ccc(CNc2nc(NCCc3ccccc3)nc3cc(Cl)ccc23)c[nH]1	1.81%	0.69%	1.95%
CCc1c(CCNCCCCCNCCc2ccc(OC)c(OC)c2CC)ccc(OC)c1OC	3.35%	5.75%	4.72%
CS(=O)(=O)CCNc1nccc(N2CCc3ncnc(Nc4ccc(OCc5cccc(F)c5)c(Cl)c4)c3C2)n1	-1.94%	-1.97%	-1.99%

SMILES	inhibition [1]	inhibition [2]	inhibition [3]
CC1(C)CCNc2cc(NC(=O)c3ccc(-c4ncccc4C(F)(F)F)cc3)ccc21	2.63%	1.14%	0.73%
CN(C)CCCNc1ncnc2c1[nH]c1ccc(F)cc12	7.06%	7.08%	7.71%
O=C(Nc1cccc(CN2CCCN(Cc3ccc(O)cc3)CC2)c1)c1cc(F)cc(F)c1	3.19%	1.64%	-5.2%
Cc1cc(F)ccc1N(c1nc(-c2cc(Cl)ccc2Cl)cs1)C1CCNC1 (stereo not given)	8.82%	7.41%	4.16%
O=C(Nc1cccc(CN2CCN(Cc3ccc(O)cc3)CC2)c1)c1cc2ccccc2s1	8.18%	7.34%	8.57%
C=C[C@H]1CN(CCCCCCC)CC[C@H]1CCNc1ccnc2ccc(OC)cc12	-2.18%	3.68%	-1.48%
Nc1nccc2ccc(-c3ccc4nccn4c3)cc12	3.49%	3.17%	4.92%
CCOC(=O)c1ccc(NC(=O)Nc2ccc(-c3cccc(-c4nc5ccccc5[nH]4)c3)cc2)cc1	6.03%	4.66%	1.68%
Nc1nc(N)c2c(ccc3c2ccn3Cc2ccccc2)n1	92.2%	94%	86.1%
Cc1cc(-c2cccc(CNCc3ccc(F)cc3)c2)ccc1S(=O)(=O)NCCN1CCCC1	-0.89%	0.36%	0.1%
CC(CN1CCN(C)CC1)C(=O)Nc1cccc(-c2ccc(-c3nc4ccccc4[nH]3)cc2)c1 (stereo not given)	0.63%	1.17%	-1.58%
Fc1ccc(-c2nc(NCc3cccc(C(F)(F)F)c3)nn2-c2cccc(C(F)(F)F)c2)cc1C(F)(F)F	1.81%	1.48%	2.56%
Cc1cccn2c(=O)c3cc(C(=O)NCc4cccnc4)c(=N)n(CCc4ccccc4)c3nc12	3.35%	4.08%	1.6%
CC(CO)(CO)NCc1cc2ccc3ccsc3c2c2ccccc12	77.1%	71.3%	48%
CC1CCN(c2nc(C(=O)Nc3cccc4c3CCCC4)c(C(C)C)s2)CC1	3.26%	4.73%	6.09%
O=C(Nc1ccccc1)Nc1cccc(-c2nn3c(OCCN4CCCC4)cccc3c2-c2ccncc2)c1	5.75%	6.38%	6.34%
Cc1cc(NC(=O)c2coc3cc(F)c(N4CC(C)N(C)C(C)C4)cc23)cnc1-c1ccc(C#N)cc1 (stereo not given)	0.22%	-1%	-1.53%
CC(C)(C)c1ccc(CNC(=O)c2cc(CNC3CCNCC3)ccc2O)cc1	1.45%	1.01%	0.22%
CCCN1CCN(CCCNC(=O)c2cc3c(-c4ccc(Cl)cc4)nn(C)c3s2)CC1	18.3%	17.4%	10.2%
CN(C)CCOc1ccc(/C(=C(/CCCn2ccnc2)c2ccccc2)c2ccc(O)cc2)cc1	4.25%	6.01%	5.69%
CC(C)(CNC(=O)C1CCN(CCOCc2ccccc2)CC1)c1nc(-c2ccc(Cl)c(O)c2)c(-c2ccncc2)[nH]1	1.22%	0.65%	2.74%
O=C(Nc1cccc(-c2nn3ccccc3c2-c2ccnc(Nc3ccc(-c4cc[nH]n4)cc3)n2)c1)c1c(F)cccc1F	6.17%	10.3%	1.44%
CC(C)(C)c1ccc(NC(=O)c2ccc(CN3CCCN(Cc4cccc(Cl)c4)CC3)cc2)cc1	4.39%	2.95%	1.91%
Oc1ccc(CN2CCC(N3CCN(CCc4ccccc4)CC3)C(O)C2)cc1Cl (stereo not given)	1.3%	-0.2%	2.61%
COc1ccc(NC(=O)N2CCCN(CCCCCNC(=O)/C=C/c3ccc(Cl)cc3)CC2)cc1Cl	2.15%	2.96%	0.93%

— ChEMBL document CHEMBL3433997, “St. Jude Leishmania screening dataset” (2016)
